Each structure is given as a SMILES string. The panel holds about 83,000 compounds, 20% with a hit somewhere; the sample as a whole holds those more often.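 Activity criterion: percent growth below 10, measured after cells in 96-well plates were exposed to a single compound concentration for 48 hours.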 Unmarked numbers belong to inactive results. The source made the active and inactive calls.

Experimental findings from PubChem BioAssay (NCI) are described below.

What all share (assay): NCI-60 one-dose screen, 48 h (100 = growth as untreated, 0 = no growth, -100 = all killed)
The subject of test [1] is NCI-H226 lung. Particulars: 10 µM unless noted.
In test [2] the test system is NCI-H322M lung. Particulars: 10 µM unless noted.
Test [3] deals with HOP-62 NSCLC. The conditions noted are these: 10 µM unless noted.
The test system of test [4] is NCI-H460 lung. The conditions noted are these: 10 µM unless noted.
Test [5] deals with HOP-92 NSCLC. Particulars: 10 µM.
Test [6] relates to NCI-H522 lung. The conditions noted are these: 10 µM unless noted.
Test [7] has as its system A549/ATCC NSCLC. Particulars: 10 µM unless noted.
Test [8] deals with 786-0 renal. The conditions noted are these: 10 µM unless noted.
In test [9] the test system is COLO 205 colon. The conditions noted are these: 10 µM unless noted.
For test [10], the system named is DU-145 prostate. Particulars: 10 µM unless noted.
The subject of test [11] is K-562 leukemia. The conditions noted are these: 10 µM unless noted.
Test [12] relates to MALME-3M melanoma. Particulars: 10 µM unless noted.
Test [13] relates to MDA-MB-231 breast. Particulars: 10 µM unless noted.
Test [14] relates to RXF 393 renal. Particulars: 10 µM unless noted.
Test [15] deals with SF-268 CNS. The conditions noted are these: 10 µM unless noted.
In test [16] the test system is SF-295 CNS. Particulars: 10 µM unless noted.
Test [17] has as its system SF-539 CNS. The conditions noted are these: 10 µM unless noted.
The subject of test [18] is UACC-257 melanoma. The conditions noted are these: 10 µM unless noted.
The test system of test [19] is M14 melanoma. Particulars: 10 µM unless noted.
Test [20] concerns NCI-H23 lung. The conditions noted are these: 10 µM unless noted.

As for `CCCCCCCn1cc2c(NCCc3ccccc3)ncnc2n1`, the growth was 103% in [1]; 102% in test [2]; 94.1% in test [3]; 100% in test [4]; 94.2% in [5]; 95.3% in test [6]. The growth was 98.2% in [7]; 99.5% in test [8]; 129% in test [9]; 102% in [10]; 88.6% in [11]; 94.4% in test [12]. For the same compound, the growth in [13] is 94%; in test [14], 104%; in test [15], 99.3%; in test [16] it was 90%; in test [17], 95.9%; in test [18], 102%. In addition, the growth in [19] was 100%.

`COc1ccc(/C=N/NC2=NC3C(S2)N(C)C(=O)N3C)cc1` (stereo not drawn): the growth in [1] is 57.9%; in test [2] it was 47.5%; in test [3], 29.1%; in [4] it was 9.74% (active); in test [5], 30.7%; in [6] it was -9.16% (active). Moreover, the growth is 48.6% in test [7]; 43.9% in [8]; 7.48% (active) in test [9]; 25.2% in [10]; 9.56% (active) in test [11]; 39% in test [12]. Further, the growth in test [13] is 44.9%; in test [14] it was -19.3% (active); in test [15] it was 47.6%; in [16] it was 10.6%; in test [17], 2.22% (active); in test [18], 79.8%. Further, the growth in test [19] was 32.5%.

As for `COc1ccc(-c2nn(-c3ccc(S(C)(=O)=O)cc3)cc2/C=N/O)cc1`, the growth in test [1] is 94.7%; in [2] it was 108%; in test [3], 109%; in [4], 102%; in test [5], 98.8%; in test [6], 100%. For the same compound, the growth in test [7] was 105%; in [8], 105%; in test [9], 119%; in [10], 107%; in test [11], 107%; in [12] it was 103%. Further, the growth in test [13] was 96.7%; in test [14], 103%; in test [15] it was 108%; in test [16] it was 106%; in test [17], 92.1%; in test [18] it was 104%. Moreover, the growth in test [19] was 109%.

As for `NS(=O)(=O)c1ccc(Nc2nc(SCc3ccccc3)nc3ccccc23)cc1`, the growth in test [1] is 76.8%; in [2], 88.7%; in [3] it was 86.2%; in test [4], 45.1%; in test [5], 55.4%; in [6] it was 81.3%. Further, the growth in [7] was 52.6%; in [8], 40.3%; in test [9], 79.6%; in [10], 61.7%; in test [11], 14.4%; in [12] it was 81.7%. Besides, the growth in test [13] is 53.9%; in [14], 45.5%; in test [15] it was 73.2%; in [16], 59.9%; in test [17] it was 48.8%; in [18], 92.8%. Moreover, the growth in test [19] is 75%.

For the compound `CN1CCN(Cc2ccc(NC(=O)c3cncc(C#Cc4cnc5ccc(N6CCN(C)CC6)nn45)c3)cc2C(F)(F)F)CC1`, the growth in test [1] is 28%; in test [2], 35.5%; in test [3], 28.8%; in [4], -82.4% (active); in [5] it was -16.1% (active); in test [6], 82.1%. Besides, the growth in [7] was -71.4% (active); in [8], -84.6% (active); in [9] it was 38.9%; in test [10], -94.2% (active); in test [11], -59% (active); in test [12], 68.3%. For the same compound, the growth in [13] is -66.7% (active); in [14] it was -89.9% (active); in test [15], -50.7% (active); in test [16], -78.4% (active); in test [17] it was -98% (active); in test [18], 101%. Besides, in [19], the growth was -45.8% (active).

Consider `C=CCOc1cccc(/C=C2\SC(=S)N(C3CC(=O)N(c4ccc(Br)cc4)C3=O)C2=O)c1` (stereo not drawn), for which the growth in [2] is 102%; in test [3] it was 100%; in test [4], 104%; in [5], 107%; in test [6] it was 101%; in [7], 105%. The growth was 104% in test [8]; 126% in [9]; 109% in [10]; 88.1% in [11]; 100% in [12]; 96.3% in [13]. Moreover, the growth in [14] is 132%; in test [15] it was 103%; in [16], 97.8%; in test [17], 101%; in test [18], 108%; in test [19], 106%.

As for `COc1ccc2c(c1)c(-c1cc(N)n3nc(-c4cn(C)c5ccc(OC)cc45)cc3n1)cn2C`, the growth in [1] was 126%; in [2], 101%; in test [3] it was 103%; in [4] it was -64.3% (active); in test [5] it was 86.8%; in test [6], 109%. The growth is 46.1% in [7]; 91.9% in test [8]; 123% in test [9]; 93.1% in test [10]; -16.6% (active) in test [11]; 98% in [12]. In addition, the growth was 78.4% in [13]; 128% in test [14]; 109% in [15]; 98.9% in [16]; 94.9% in test [17]; 110% in test [18]. Besides, the growth in test [19] was 111%.

As for `O=c1[nH]c(Sc2sc3ccc(Cl)cc3c2CBr)nc(=S)[nH]1`, the growth in [1] is 55.1%; in [2], 39.7%; in [3], 28.2%; in test [4] it was 21.5%; in [6], 13%; in test [7], 39.8%. For the same compound, the growth in [8] was 51%; in test [9], 108%; in test [10], 33.9%; in test [11], 12%; in test [12], 27.4%; in test [13], 35.9%. Moreover, the growth in test [14] was 9.12% (active); in test [15] it was 48.9%; in test [16], 23%; in test [17] it was 32.1%; in test [18] it was 44.1%; in test [19], 27.6%.

As for `N#Cc1cn(Cc2ccc(Cl)cc2Cl)c(C(=O)c2ccc(Br)cc2)c1N`, the growth in test [20] was 93.8%; in test [2] it was 95%; in [3], 82.6%; in test [4] it was 95.9%; in test [6], 91.2%; in [7], 98.2%. For the same compound, the growth was 99.1% in [8]; 114% in test [9]; 99.7% in [10]; 94.9% in test [11]; 88.2% in test [13]; 95.8% in test [14]. The growth in [15] is 92.7%; in test [16], 83.7%; in test [17] it was 81.4%; in test [18] it was 92.1%; in test [19] it was 98%.

Take `O=C(CSc1nc2ccccc2c(=O)n1-c1ccccc1)Nc1ccc(-c2nc3ccc([N+](=O)[O-])cc3[nH]2)cc1`: the growth in [1] is 82%; in [2] it was 97.8%; in test [3], 99.1%; in test [4] it was 63.5%; in test [6] it was 75.2%; in test [7], 93.4%. Moreover, the growth in [8] is 95.2%; in test [9], 110%; in [10] it was 84.2%; in test [11], 42.7%; in test [12], 71.1%; in test [13], 76.8%. The growth in test [14] is 64.5%; in test [15], 76.2%; in test [16] it was 103%; in test [17], 78.2%; in test [18] it was 95.8%; in [19] it was 93.3%.

In the case of `CCCSc1nc(Nc2ccc(/C(C)=N\NC(N)=S)cc2)c(C#N)c(-c2ccccc2)n1`, the growth in [1] was 49.4%; in [2], 84.3%; in [3], 84.2%; in [4] it was 32.7%; in [5], -8.02% (active); in test [6] it was 85.2%. The growth in test [7] is 43.7%; in [8], 60.3%; in test [9], 79.9%; in test [10] it was 66.3%; in test [11], 56.5%; in [12], 97.9%. Besides, the growth was 72.9% in [13]; -4.63% (active) in test [14]; 103% in [15]; 51.8% in test [16]; 36.4% in test [17]; 105% in test [18]. In addition, the growth in test [19] was 99.6%.

Consider `CCNC(=O)Oc1ccc(/C(=C(/C)c2ccccc2)c2ccc(OCCN3CCCCCC3)cc2)cc1`, for which the growth is 55% in test [1]; 71.1% in [2]; 6.15% (active) in test [3]; -67.3% (active) in test [4]; -12.8% (active) in test [5]; 63.8% in test [6]. For the same compound, the growth is 36.1% in test [7]; -91.7% (active) in test [8]; -75.7% (active) in test [9]; 38.7% in test [10]; 2.41% (active) in test [11]; -70.8% (active) in test [12]. In addition, the growth is 6.37% (active) in test [13]; -7.37% (active) in test [14]; 31.8% in [15]; -1.08% (active) in test [16]; -74.5% (active) in test [17]; -48.9% (active) in [18]. Besides, the growth in [19] is -80.3% (active).
